# Measured values taken from PubChem BioAssay (EPA / NIEHS).
# Values joined by “and” are separate entries in the source; they are usually repeats but may differ in a detail not shown here. Equal entries are not always repeated. Where a structure was tested more than once in an assay, its records may differ in their call. Active and inactive are the calls of the source. The calls were made as follows: active = hit-call score of the fitted dose curve at least 0.9, where 1 is the maximum; inactive = score below 0.9.
# Read-out: Interferon-inducible T-cell alpha chemoattractant (ITAC), CXCL11 (gene 6373)
# Assay: BSK_hDFCGF_ITAC: BioMAP Diversity Plus: hDFCGF Assay for Interferon-inducible T-cell alpha chemoattractant (ITAC) Biomarker Activity (AID 2284251)
# Details: primary human foreskin fibroblasts
# Method: BSK_hDFCGF is a cell-based, multiplexed-readout assay that uses foreskin fibroblast, a human skin primary cell, with measurements taken at 24 hours after chemical dosing in a 96-well plate.BSK_hDFCGF_ITAC is an assay component measured in the BSK_hDFCGF assay. It measures I-TAC antibody related to regulation of gene expression using ELISA technology.Data from the assay component BSK_hDFCGF_ITAC was analyzed at the endpoint, BSK_hDFCGF_ITAC, in the positive analysis fitting direction relative to DMSO as the negative control and baseline of activity. Using a type of binding reporter, gain or loss-of-signal activity can be used to understand protein changes. To generalize the intended target to other relatable targets, this assay endpoint is annotated to the 'cytokine' intended target family, where the subfamily is 'chemotactic factor'.
# The levels of cell surface (or secreted, indicated by the prefix "s") biomarker endpoints were measured by ELISA. Overt cytotoxicity to cells in confluent adherent cultures (all systems other than the BT system) was assessed by measuring total protein levels using sulforhodamine B (SRB) staining in parallel cultures at the time of biomarker measurements, indicated as SRB endpoints. For proliferation assays for adherent cell types, individual cell types are cultured at sub-confluence and relative cell numbers quantified by SRB staining at time points optimized for each system (48 h: 3C and CASM3C systems; 72 h: BT and HDF3CGF systems; 96 h: SAg system). SRB was performed by staining cells with 0.1% SRB after fixation with 10% TCA and reading wells at 560 nm.Viability and proliferation of PBMC (T cells) was quantified by Alamar Blue reduction for the SAg and BT systems. For PBMC viability (referred to as PBMC Cytotoxicity within the assay endpoint names), cells were plated (75,000/well in a 96-well plate) and then chemical samples added for 1 h before addition of activators, SEB and TSST-1 (20 ng/mL final concentration each). Cells were incubated for 90 h. Then, Alamar Blue (20 uL/well) (Invitrogen, Cat DAL1100) was added for 6 h, and the plates were read with a fluorescence microplate reader at 546/580 nm (excitation/emission). For PBMC proliferation, cells were plated and activated as above but incubated for only 16 h prior to addition of Alamar Blue. Plates were read after 6 h.
SMILES,outcome,AC50
NC(=O)C(F)(F)C(F)(F)C(F)(F)F,inactive,–
OCC(O)CC(F)(F)C(F)(F)C(F)(F)C(F)(F)F (stereo unspecified),inactive,–
NC(=O)C(F)(F)C(F)(F)C(F)(F)C(F)(F)C(F)(F)C(F)(F)C(F)(F)F,inactive,–
O=C(O)CCC(F)(F)C(F)(F)C(F)(F)F,inactive,–
C[Si](Cl)(Cl)CCC(F)(F)C(F)(F)C(F)(F)C(F)(F)C(F)(F)C(F)(F)F,inactive,1.49 µM (active)
NC(=O)C(F)(F)C(F)(F)C(F)(F)C(F)F,inactive,–
O=S(=O)(O)CCC(F)(F)C(F)(F)C(F)(F)C(F)(F)C(F)(F)C(F)(F)C(F)(F)C(F)(F)F,inactive,30 µM (active)
NC(=O)C(F)(F)C(F)(F)C(F)(F)C(F)(F)C(N)=O,inactive,–
C=CC(=O)OCC(F)(F)C(F)(F)C(F)(F)C(F)(F)C(F)(F)C(F)(F)C(F)(F)C(F)F,–,30 µM (active)
OCC(F)(F)C(F)(F)C(F)(F)C(F)(F)C(F)(F)C(F)(F)CO,inactive,–
OCCCC(F)(F)C(F)(F)C(F)(F)C(F)(F)C(F)(F)C(F)(F)C(F)(F)C(F)(F)F,–,7.67 µM (active) and 5.74 µM (active)
OCC(O)CC(F)(F)C(F)(F)C(F)(F)C(F)(F)C(F)(F)C(F)(F)C(F)(F)C(F)(F)F (stereo unspecified),inactive,–
O=C(O)C(F)(F)OC(F)(F)C(F)(F)OC(F)(F)C(F)(F)OC(F)(F)F,inactive,–
CN(C(=O)C(F)(F)C(F)(F)C(F)(F)F)[Si](C)(C)C,inactive,–
O=S(=O)(O)CCC(F)(F)C(F)(F)C(F)(F)C(F)(F)F,inactive,0.931 µM (active)
O=C(Cl)C(F)(F)C(F)(F)C(F)(F)C(F)(F)C(F)(F)C(F)(F)C(F)(F)F,inactive,–
O=S(=O)(Cl)C(F)(F)C(F)(F)C(F)(F)C(F)(F)C(F)(F)C(F)(F)C(F)(F)C(F)(F)F,inactive,–

SMILES,outcome,AC50
CO[Si](C)(CCC(F)(F)C(F)(F)C(F)(F)C(F)(F)C(F)(F)C(F)(F)F)OC,inactive,–
O=C(F)C1(F)C(F)(F)C(F)(F)C(F)(F)C(F)(F)C1(F)F,inactive,–
CNS(=O)(=O)C(F)(F)C(F)(F)C(F)(F)C(F)(F)C(F)(F)C(F)(F)C(F)(F)C(F)(F)F,inactive,–
O=C(O)C(F)(F)C(F)(F)C(F)(F)C(F)(F)C(F)(F)C(F)(F)C(F)F,inactive,0.577 µM (active)
C=CC(=O)OCCC(F)(F)C(F)(F)C(F)(F)C(F)(F)F,–,25 µM (active) and 21.5 µM (active)
OCCCCC(F)(F)C(F)(F)C(F)(F)C(F)(F)F,inactive,–
FC(F)(F)C(F)(F)C(F)(F)C(F)(F)C(F)(F)C(F)(F)C(F)(F)CCI,inactive,3.33 µM (active)
O=C(O)C(F)(F)C(F)(F)C(F)(F)OC(F)(C(F)(F)F)C(F)(F)F,inactive,–
COC(F)(C(F)F)C(F)(F)F (stereo unspecified),inactive,–
CCOC(=O)CC(=O)C(F)(F)C(F)(F)F,inactive,–
OCC(F)(F)C(F)(F)C(F)(F)C(F)(F)C(F)(F)C(F)(F)C(F)(F)C(F)(F)CO,–,44.9 µM (active) and 43 µM (active)
OCC(F)(F)C(F)(F)C(F)(F)CO,inactive,9.21 µM (active)
CCN=C1C=CC(=C(c2ccc(N(CC)CC)cc2)c2ccc(N(CC)CC)cc2)c2ccccc21,–,704 nM (active) and 1.12 µM (active)
C=C(C)C(=O)OCC(F)(F)C(F)(F)C(F)(F)C(F)F,inactive,7.82 µM (active)
NS(=O)(=O)C(F)(F)C(F)(F)C(F)(F)C(F)(F)C(F)(F)C(F)(F)F,–,43.1 µM (active) and 39.1 µM (active)
FC(F)(F)C(F)(F)C(F)(F)CC1CO1 (stereo unspecified),inactive,5.97 µM (active)
